Test results published in PubChem BioAssay (EPA / NIEHS).
Calls of active or inactive are those of the source. How the source made its calls: active means hit-call score of the fitted dose curve at least 0.9, where 1 is the maximum; inactive means score below 0.9.

How the values were obtained:
Conditions in all cases: mRNA level, 48 h; actives raise or lower the signal
[1] = read-out: JUN Transcription Factor, JUN (gene 3725); experiment: LTEA_HepaRG_JUN: Life Technologies and Expression Analysis (LTEA) Assay for JUN Transcription Factor using HepaRG (AID 2283513)
Procedure, shortened: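 Read-out is JUN transcript level by TaqMan qRT-PCR, normalized to ACTB, GAPDH and POLR2A, after 48 h chemical treatment of HepaRG cells. Concentration-response spanned eight half-log points up to 100 uM in 0.5% DMSO.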

[2] = read-out: Lipase C (LIPC), LIPC (gene 3990); experiment: LTEA_HepaRG_LIPC: Life Technologies and Expression Analysis (LTEA) Assay for Lipase C (LIPC) using HepaRG (AID 2283514)
Procedure, shortened: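 HepaRG, 48 h exposure, 8-pt half-log series from 100 uM in 0.5% DMSO, duplicates. Readout: LIPC mRNA by Fluidigm qRT-PCR, housekeeping-normalized (ACTB/GAPDH/POLR2A). Gain or loss fitted bidirectionally against DMSO baseline.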

[3] = read-out: Lipoprotein lipase (LPL), LPL (gene 4023); experiment: LTEA_HepaRG_LPL: Life Technologies and Expression Analysis (LTEA) Assay for Lipoprotein lipase (LPL) using HepaRG (AID 2283515)
Procedure, shortened: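 HepaRG, 48 h exposure, 8-pt half-log dilutions from 100 uM, 0.5% DMSO vehicle, duplicates; qRT-PCR (Fluidigm array) of LPL mRNA vs housekeeping genes; bidirectional curve fit relative to DMSO baseline.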

[4] = read-out: MicroRNA 122 (MIR122), gene 406906; experiment: LTEA_HepaRG_MIR122: Life Technologies and Expression Analysis (LTEA) Assay for MicroRNA 122 (MIR122) using HepaRG (AID 2283516); further: the transcript read is the microRNA miR-122
Procedure, shortened: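 Human liver HepaRG cultures receive test chemicals for 48 h at eight half-log concentrations from 100 uM. Expression is quantified by qRT-PCR with ACTB/GAPDH/POLR2A normalization and fitted bidirectionally against 0.5% DMSO.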

[5] = read-out: matrix metalloproteinase-3 (MMP3), MMP3 (gene 4314); experiment: LTEA_HepaRG_MMP3: Life Technologies and Expression Analysis (LTEA) Assay for matrix metalloproteinase-3 (MMP3) using HepaRG (AID 2283519)
Procedure, shortened: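 qRT-PCR read-out of MMP3 mRNA (normalised to three housekeeping genes) in HepaRG liver cells after 48 h chemical exposure; 8-point half-log series, top 100 uM, 0.5% DMSO vehicle. Bidirectional curve fitting against DMSO baseline.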

[6] = read-out: Paternally Expressed 10 (PEG10), PEG10 (gene 23089); experiment: LTEA_HepaRG_PEG10: Life Technologies and Expression Analysis (LTEA) Assay for Paternally Expressed 10 (PEG10) using HepaRG (AID 2283520)
Procedure, shortened: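 Human HepaRG cultures are dosed for 48 h across an eight-point half-log series starting at 100 uM, with 0.5% DMSO as vehicle and baseline. Gain or loss of PEG10 transcript is measured by qRT-PCR and fitted in both directions.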

[7] = read-out: Nuclear factor NF-kappa-B p105 subunit (Homo sapiens) (UniProt P19838); experiment: LTEA_HepaRG_NFKB1: Life Technologies and Expression Analysis (LTEA) Assay for Nuclear Factor Kappa B Subunit 1 (NFKB1) using HepaRG (AID 2283521);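 further: differentiated human HepaRG liver cells in serum-free induction medium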
Procedure, shortened: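 NFKB1 transcript was measured by TaqMan qRT-PCR on Fluidigm arrays, normalised to three housekeeping genes and fitted in both directions against 0.5% DMSO. HepaRG cells were dosed in duplicate for 48 h in serum-free induction medium, eight half-log steps from 100 uM.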

[8] = read-out: Protein phosphatase 2A (PPP2R4), PTPA (gene 5524); experiment: LTEA_HepaRG_PPP2R4: Life Technologies and Expression Analysis (LTEA) Assay for Protein phosphatase 2A (PPP2R4) using HepaRG (AID 2283522)
Procedure, shortened: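 Cells were plated, cultured 48 h, switched to serum-free induction medium, then dosed for 48 h (8 points, max 100 uM, 0.5% DMSO). RNA was isolated and PPP2R4 expression measured by TaqMan qRT-PCR.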

[9] = read-out: Pyruvate Dehydrogenase Kinase 4 (PDK4), PDK4 (gene 5166); experiment: LTEA_HepaRG_PDK4: Life Technologies and Expression Analysis (LTEA) Assay for Pyruvate Dehydrogenase Kinase 4 (PDK4) using HepaRG (AID 2283525)
Procedure, shortened: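 HepaRG (human liver line), 48 h chemical exposure, 8-pt half-log CRC top 100 uM, 0.5% DMSO vehicle, duplicates. Readout: TaqMan qRT-PCR of PDK4 mRNA, housekeeping-normalized; gain/loss fit relative to DMSO baseline.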

[10] = read-out: NAD(P)H dehydrogenase [quinone] 1 (NQO1), NQO1 (gene 1728); experiment: LTEA_HepaRG_NQO1: Life Technologies and Expression Analysis (LTEA) Assay for NAD(P)H dehydrogenase [quinone] 1 (NQO1) using HepaRG (AID 2283526)
Procedure, shortened: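 Transcript induction or suppression is quantified by qRT-PCR in human HepaRG liver cells dosed for 48 hours. Eight half-log concentrations topping at 100 uM are used, with 0.5% DMSO as vehicle and baseline.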

[11] = read-out: Nuclear factor erythroid 2-related factor 2 (Homo sapiens) (UniProt Q16236); experiment: LTEA_HepaRG_NFE2L2: Life Technologies and Expression Analysis (LTEA) Assay for Nuclear factor erythroid 2-related factor 2 (NFE2L2) Transcription Factor using HepaRG (AID 2283527)
Procedure, shortened: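 HepaRG, 48 h dosing, 8-pt half-log series from 100 uM in 0.5% DMSO, duplicates. Read-out: NFE2L2 mRNA by qRT-PCR (ACTB/GAPDH/POLR2A normalization). Bidirectional curve fit vs DMSO baseline.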

[12] = read-out: succinate dehydrogenase complex iron sulfur subunit B (SDHB), SDHB (gene 6390); experiment: LTEA_HepaRG_SDHB: Life Technologies and Expression Analysis (LTEA) Assay for succinate dehydrogenase complex iron sulfur subunit B (SDHB) using HepaRG (AID 2283528)
Procedure, shortened: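 SDHB transcript level read by TaqMan qRT-PCR, housekeeping-normalised (ACTB, GAPDH, POLR2A), after 48 h chemical treatment of plated HepaRG cells; eight concentrations top 100 uM, half-log steps, 0.5% DMSO, duplicates; fitted both directions against DMSO.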

[13] = read-out: Signal transducer and activator of transcription 3 (Homo sapiens) (UniProt P40763); experiment: LTEA_HepaRG_STAT3: Life Technologies and Expression Analysis (LTEA) Assay for Signal transducer and activator of transcription (STAT3) using HepaRG (AID 2283529)
Procedure, shortened: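 HepaRG, 48 h exposure, 8-pt half-log series (top 100 uM), 0.5% DMSO vehicle, duplicates. Readout: STAT3 transcript by Fluidigm qRT-PCR, housekeeping-normalized; bidirectional fit vs DMSO baseline.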

[14] = read-out: sulfotransferase 2A1 (SULT2A1), SULT2A1 (gene 6822); experiment: LTEA_HepaRG_SULT2A1: Life Technologies and Expression Analysis (LTEA) Assay for sulfotransferase 2A1 (SULT2A1) using HepaRG (AID 2283531)
Procedure, shortened: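 Gene-expression endpoint in a human liver cell line: SULT2A1 mRNA change after 48 h chemical treatment, curves fitted in both directions relative to 0.5% DMSO vehicle. Concentrations spanned eight half-log steps from 100 uM.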

[15] = read-out: Transforming Growth Factor (TGFA), TGFA (gene 7039); experiment: LTEA_HepaRG_TGFA: Life Technologies and Expression Analysis (LTEA) Assay for Transforming Growth Factor (TGFA) using HepaRG (AID 2283532)
Procedure, shortened: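 qRT-PCR read-out of TGFA transcript, normalized to three housekeeping genes, fitted bidirectionally against 0.5% DMSO baseline. Human HepaRG cultures received chemicals for 48 h at eight half-log concentrations, top 100 uM.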

[16] = read-out: matrix metalloproteinase-10 (MMP10), MMP10 (gene 4319); experiment: LTEA_HepaRG_MMP10: Life Technologies and Expression Analysis (LTEA) Assay for matrix metalloproteinase-10 (MMP10) using HepaRG (AID 2283517)
Procedure, shortened: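 Transcript levels come from Fluidigm qRT-PCR normalized to three housekeeping genes, with curves fitted bidirectionally against 0.5% DMSO. Human HepaRG cells were dosed for 48 hours at concentrations up to 100 uM.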

MYC, MYC (gene 4609) = experiment: LTEA_HepaRG_MYC: Life Technologies and Expression Analysis (LTEA) Assay for MYC using HepaRG (AID 2283518)
Procedure, shortened: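 Expression changes were scored by TaqMan qRT-PCR with ACTB, GAPDH and POLR2A normalization. Cultures in serum-free induction medium received duplicate 8-point concentration series, highest 100 uM, for 48 h; DMSO (0.5%) served as baseline.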

[17] = read-out: solute carrier (SLCO1B1), SLCO1B1 (gene 10599); experiment: LTEA_HepaRG_SLCO1B1: Life Technologies and Expression Analysis (LTEA) Assay for solute carrier (SLCO1B1) using HepaRG (AID 2283530)
Procedure, shortened: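 Human HepaRG cultures treated for 48 h with an eight-concentration half-log series topping at 100 uM; SLCO1B1 measured by qRT-PCR and fitted bidirectionally relative to DMSO.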

[18] = read-out: Phosphatase and tensin (PTEN), PTEN (gene 5728); experiment: LTEA_HepaRG_PTEN: Life Technologies and Expression Analysis (LTEA) Assay for Phosphatase and tensin (PTEN) using HepaRG (AID 2283523)
Procedure, shortened: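 HepaRG, 48 h exposure, 8-pt half-log series from 100 uM top, 0.5% DMSO vehicle, duplicates. Readout: Fluidigm qRT-PCR of PTEN transcript; housekeeping normalization (ACTB, GAPDH, POLR2A). Gain or loss fitted relative to DMSO baseline.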

[19] = read-out: solute carrier (SLC22A1), SLC22A1 (gene 6580); experiment: LTEA_HepaRG_SLC22A1: Life Technologies and Expression Analysis (LTEA) Assay for solute carrier (SLC22A1) using HepaRG (AID 2283524)
Procedure, shortened: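 qRT-PCR readout (TaqMan, Fluidigm arrays) of SLC22A1 transcript, normalized to three housekeeping genes; bidirectional curve fit relative to 0.5% DMSO vehicle. Differentiated human HepaRG cells, 48 h chemical exposure, top concentration 100 uM, half-log steps, eight points.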

Measured: outcome

Sequence of Nuclear factor erythroid 2-related factor 2 (Homo sapiens) (Q16236 whole entry, looked up): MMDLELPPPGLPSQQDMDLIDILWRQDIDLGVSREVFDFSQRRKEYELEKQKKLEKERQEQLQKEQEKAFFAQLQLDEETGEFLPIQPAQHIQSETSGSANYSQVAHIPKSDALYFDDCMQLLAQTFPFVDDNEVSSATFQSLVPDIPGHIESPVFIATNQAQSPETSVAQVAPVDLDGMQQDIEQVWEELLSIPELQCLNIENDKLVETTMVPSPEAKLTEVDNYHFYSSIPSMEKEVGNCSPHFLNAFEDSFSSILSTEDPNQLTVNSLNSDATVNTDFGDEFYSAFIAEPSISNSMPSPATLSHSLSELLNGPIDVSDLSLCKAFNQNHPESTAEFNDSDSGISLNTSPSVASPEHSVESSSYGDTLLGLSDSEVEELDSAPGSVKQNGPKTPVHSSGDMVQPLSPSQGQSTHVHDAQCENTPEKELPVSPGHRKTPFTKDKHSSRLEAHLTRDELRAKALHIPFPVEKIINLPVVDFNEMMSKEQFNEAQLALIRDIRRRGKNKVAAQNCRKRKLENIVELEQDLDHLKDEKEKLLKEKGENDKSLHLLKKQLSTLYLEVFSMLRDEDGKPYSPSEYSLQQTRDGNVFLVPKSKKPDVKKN
Sequence of Nuclear factor NF-kappa-B p105 subunit (Homo sapiens) (P19838 whole entry, looked up): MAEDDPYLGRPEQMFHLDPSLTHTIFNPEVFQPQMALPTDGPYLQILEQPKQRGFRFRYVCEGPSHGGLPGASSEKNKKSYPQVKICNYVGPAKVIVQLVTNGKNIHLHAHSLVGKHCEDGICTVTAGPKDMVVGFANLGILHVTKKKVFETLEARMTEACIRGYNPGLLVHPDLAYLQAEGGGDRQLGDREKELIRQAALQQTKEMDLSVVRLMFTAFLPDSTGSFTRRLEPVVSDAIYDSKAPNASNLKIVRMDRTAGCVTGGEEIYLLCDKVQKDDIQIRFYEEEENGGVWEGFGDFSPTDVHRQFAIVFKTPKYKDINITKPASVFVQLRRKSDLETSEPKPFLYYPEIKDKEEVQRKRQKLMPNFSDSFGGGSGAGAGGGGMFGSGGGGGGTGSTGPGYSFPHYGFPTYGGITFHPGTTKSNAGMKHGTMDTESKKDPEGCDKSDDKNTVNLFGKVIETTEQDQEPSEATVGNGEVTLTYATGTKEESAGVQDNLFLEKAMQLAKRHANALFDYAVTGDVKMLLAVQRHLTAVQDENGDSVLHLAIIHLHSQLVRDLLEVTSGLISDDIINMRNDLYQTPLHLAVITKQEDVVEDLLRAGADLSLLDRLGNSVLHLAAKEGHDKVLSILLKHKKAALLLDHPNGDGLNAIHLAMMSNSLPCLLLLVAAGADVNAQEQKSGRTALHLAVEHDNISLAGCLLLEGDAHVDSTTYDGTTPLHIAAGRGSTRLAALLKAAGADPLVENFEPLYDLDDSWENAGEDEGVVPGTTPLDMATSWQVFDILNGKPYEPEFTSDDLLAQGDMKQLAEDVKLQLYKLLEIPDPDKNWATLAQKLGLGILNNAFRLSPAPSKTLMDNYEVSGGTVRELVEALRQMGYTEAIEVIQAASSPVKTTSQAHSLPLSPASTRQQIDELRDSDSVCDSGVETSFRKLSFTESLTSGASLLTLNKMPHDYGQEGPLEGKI
Sequence of Signal transducer and activator of transcription 3 (Homo sapiens) (P40763 whole entry, looked up): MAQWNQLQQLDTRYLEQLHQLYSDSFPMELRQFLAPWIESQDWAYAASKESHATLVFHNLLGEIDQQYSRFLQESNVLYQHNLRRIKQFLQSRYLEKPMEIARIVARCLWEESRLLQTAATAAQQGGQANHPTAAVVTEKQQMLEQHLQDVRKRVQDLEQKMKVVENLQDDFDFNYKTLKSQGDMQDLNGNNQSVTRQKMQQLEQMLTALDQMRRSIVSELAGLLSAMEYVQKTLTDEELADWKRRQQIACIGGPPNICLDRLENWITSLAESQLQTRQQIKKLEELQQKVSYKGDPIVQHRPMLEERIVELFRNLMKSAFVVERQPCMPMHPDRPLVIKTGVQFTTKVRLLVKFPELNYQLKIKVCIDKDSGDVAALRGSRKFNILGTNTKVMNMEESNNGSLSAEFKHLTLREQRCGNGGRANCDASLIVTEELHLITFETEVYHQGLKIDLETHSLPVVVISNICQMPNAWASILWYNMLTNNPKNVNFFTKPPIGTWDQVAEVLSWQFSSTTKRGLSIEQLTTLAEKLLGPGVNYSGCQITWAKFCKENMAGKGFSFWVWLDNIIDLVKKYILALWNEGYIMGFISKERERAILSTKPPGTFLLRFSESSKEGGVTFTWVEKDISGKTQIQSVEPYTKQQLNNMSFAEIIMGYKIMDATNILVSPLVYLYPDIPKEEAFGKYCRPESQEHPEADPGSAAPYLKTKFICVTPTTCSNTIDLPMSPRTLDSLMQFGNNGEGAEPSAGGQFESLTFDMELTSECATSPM

CCCCCCCCOC(=O)c1ccc(C(=O)OCCCCCCCC)c(C(=O)OCCCCCCCC)c1
inactive: [1] | [2] | [3] | [4] | [5] | [6] | [7] | [8] | [9] | [10] | [11] | [12] | [13] | [14] | [15]

[As]#[In]
inactive: [1] | [2] | [4] | [16] | MYC, MYC (gene 4609) | [5] | [6] | [7] | [8] | [9] | [10] | [11] | [12] | [13] | [17] | [14] | [15]

CCN(CC)N=O
inactive: [1] | [2] | [4] | [16] | MYC, MYC (gene 4609) | [5] | [6] | [7] | [8] | [18] | [9] | [10] | [11] | [12] | [13] | [17] | [14] | [15]

ClCCOCCCl
inactive: [1] | [2] | [4] | [16] | MYC, MYC (gene 4609) | [5] | [6] | [7] | [8] | [19] | [9] | [10] | [11] | [12] | [13] | [17] | [14] | [15]
